# Results reported in PubChem BioAssay AID602289 (National Center for Advancing Translational Sciences (NCATS), 2012).
# In all, about 2,400 compounds went through this assay and about 40 (2%) were called active. Roughly 1% stayed inconclusive and do not appear here.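 How the source made its calls: active means inhibition at or above 60%; inconclusive means inhibition from 0% up to below 60%; inactive means no inhibition observed.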 What follows is part of a selection rich in actives, with near analogues and random picks from the rest.
# Test: qHTS Assay for Small Molecule Inhibitors of Mitochondrial Division or Activators of Mitochondrial Fusion: Hit Validation in Malachite Green Assay;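 on inhibition: plate controls were DMSO wells with GTPase for no effect and protein-free buffer wells for full effect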
# Conditions: purified GTPase, malachite green phosphate release, A650; active compounds read high
# From the text: The budding yeast S. cerevisiae is a powerful system to study mitochondrial fusion. Unlike other organisms, yeast cells without functional mitochondrial DNA (mtDNA) can be propagated and studied as long as they maintain a mitochondrial compartment and are provided with a fermentable carbon source. When mitochondrial fusion is blocked in yeast, mitochondrial tubules rapidly fragment and division continues unopposed. Under conditions where fusion is compromised in mammalian cells, nearly identical changes in mitochondrial structure have been observed. Thus, these findings indicate that steady state mitochondrial structure in cells is a characteristic and specific indicator of fusion activity. Mounting evidence has pointed to a connection between mitochondrial dynamics and apoptosis in mammalian cells. These studies indicate that in mammalian cells mitochondrial dynamics are more integrated into cellular processes than in yeast cells and have evolved not only to distribute the organelle but also to aid in the regulation of cellular homeostasis. Mitochondrial fusion proteins attenuate apoptosis by inhibiting the release of cytochrome c from mitochondria, in part by controlling cristae structures. Thus, small molecules that inhibit mitochondrial fusion may promote apoptosis and potentially act as novel chemotherapeutics and stimulation of apoptosis has become an attractive target of anti-cancer therapies. To identify inhibitors of mitochondrial division, we exploit the growth phenotypes of mitochondrial fusion-defective mutants. The temperature sensitive fusion alleles, such as fzo1-1 and mgm1-5, cause mitochondrial membranes to fragment in cells under non-permissive conditions and cells lose mtDNA, and are unable to grow in the presence of non-fermentable carbon source glycerol. Inhibiting mitochondrial division rescues growth. The hits were tested by the assay provider in a malachite green assay. NIH Chemical Genomics Center [NCGC] NIH Molecular Libraries Probe Production Centers Network [MLPCN] MLPCN Grant: MH081279 Assay Submitter (PI): Jodi M. Nunnari
# Malachite Green Reagent Malachite Green carbinol base- Aldrich 229105 Ammonium molybdate - Sigma A7302 For 100 mL Malachite Green reagent in 1N HCl 16 mL conc. HCL + 32 mL H20 = 48 mL 4N HCl 34 mg malachite green base into 40 mL 1N HCl (10 mL 4N HCl + 30 mL H20) 1 g ammonium molybdate in 15 mL 4N HCl Mix Solutions together. Bring up to […] with H2O. Filter using a 0.2 um tissue culture filter unit (has plastic bottle attached) store at 4 masculine C. (Avoid Glassware/Plastics washed in detergent. Mix solutions in 50 mL conical vials.) For 20 uL reaction volume 1.0 uL Test Drug or DMSO: Added first to each well […]: 25 mM Hepes/Pipes pH 7.0 (H/P) 2.0 uL: 50 mM MgCl2 (final 5mM) 2.32 uL: 1 M NaCl (with contributing protein salt, Final = 150mM) 13.4 uL per reaction. Can be mixed in larger volume (Mini Master Mix) 1.6 uL: Protein 7.5 uM or Protein Freezing Buffer. (Final = 0.6uM) After Protein Added to mini Master Mix, 15ul Total Master Mix added to each well with drug. 4 uL: 500 uM GTP (Final = 100uM), Dilute with 25 mM H/P, store on ice. 20 uL Total Volume Make Master Mix: (Calculate desired reactions and add a few for multi-channel pipetting volume). Multiply the number of desired reactions by 13.4 uL for total Mini Master volume. Multiply the number of desired reactions by 1.6 uL for total Protein volume. Mix, and keep on ice until added to wells. Add 15 uL of Master Mix to each reaction well, incubate with drug for 10 min. For Positive (No Drug) controls add 15 uL Master Mix to wells with only 1 uL DMSO. Make PFB (Protein Freezing Buffer) (no Protein) Master Mix. Multiply the number of desired reactions by 13.4 uL for total Mini Master volume. Multiply the number of desired reactions by 1.6 uL for total PFB volume. Mix, and keep on ice until added to wells Add 10 uL of PFBMaster Mix to each Phosphate Standards well, and 15 uL to each negative control well with DMSO. […]
row,SMILES,inhibition
1,CCCCSc1nnc(-c2ccc(C)cc2)c2ccccc12,inactive
2,CCCCNC(=O)N1CCN(C(c2ccccc2)c2ccccc2)CC1,inactive
3,CCOC(=O)c1sc(NC(=O)C2=COCCO2)c(C#N)c1C,100% (active)
4,O=C(Nc1nnc(-c2ccco2)o1)c1ccc2ccccc2c1,60.5% (active)
5,COc1ccc(-c2cc(=O)oc3c(C)c(OC(C)C(C)=O)ccc23)cc1 (stereo not drawn),inactive
6,CCCCc1c(C)nc2ccccc2c1SCCC#N,73.5% (active)
7,Fc1cccc(CNc2ncnc3ccc(-c4ccc5c(c4)OCO5)cc23)c1,inactive
8,COC(=O)[C@@]12CCCCN1[C@H](c1ccc(-c3ccc(OC)cc3)c(OC)c1)[C@@H]1C(=O)N(C)C(=O)[C@@H]12,inactive
9,C=CCc1c(C)nc(-c2ccccc2)nc1Nc1ccc(O)cc1,inactive
10,CN(CCOc1ccccc1)CC(=O)Nc1ccc([N+](=O)[O-])cc1Cl,inactive
11,N#Cc1c(NC(=O)c2ccc(Cn3cc(Br)cn3)o2)sc2c1CCCCCC2,97.3% (active)
12,COc1ccc(NC(=O)CSCC(=O)N(C)Cc2ccc(Cl)c(Cl)c2)cc1,inactive
13,CC1CCc2nc3ccc(S(=O)(=O)N4CCC(C(=O)NCc5ccccc5Cl)CC4)cc3c(C(=O)O)c2C1 (stereo not drawn),inactive
14,O=C(Nc1cccc(-c2nc3ccccc3s2)c1)c1cccs1,inactive
15,O=C(Nc1cccc(-c2nnc(-c3ccccc3)o2)c1)c1ccc(Br)o1,inactive
16,Nc1c(-c2ccccc2)c(CSc2nc3ccccc3[nH]2)nn1-c1ccc(Cl)cc1,inactive
17,C=CCSc1nc(N)c(C#N)c(-c2ccc(C)cc2)c1C#N,inactive
18,Cc1cc(C)nc(NC(=O)/C=C/c2ccccc2Cl)c1,inactive
19,CC(C)COc1ccc(S(=O)(=O)NNC(=O)c2cc3ccccc3o2)cc1,inactive
20,CCCc1ccc(-c2csc(NC(=O)C3=COCCO3)n2)cc1,inactive
21,CC(C)n1c(C(=O)OCC(=O)NCc2ccc3c(c2)OCO3)cc2sccc21,inactive
22,CCOC(=O)c1cccc(-c2c(-c3ccccc3)ncc3cc(OC)c(OC)cc23)c1,inactive
23,CC(C)n1c(O)c(N=NC(=O)C2COc3ccccc3O2)c2ccccc21 (stereo not drawn),inactive
24,O=C(Nc1ccc(O)c2c(=O)cc(-c3cccc(Cl)c3)oc12)c1ccccc1Cl,inactive
25,COc1ccc(C(=O)NC2(C(F)(F)F)NC(=O)N(CCCc3ccccc3)C2=O)c(OC)c1OC (stereo not drawn),inactive
26,COc1cc(OC)cc(-c2c(-c3cccs3)c3cc(-c4ccn[nH]4)ccc3n2C)c1,inactive
27,O=C(Nc1cc(-c2ccccc2)cs1)c1ccco1,inactive
28,CCOC(=O)c1c(NC(=O)C(C)OC(=O)C2=COCCO2)sc2c1CCCC2 (stereo not drawn),inactive
